# Active and inactive are the calls of the source.
# Assays:
# [1] = binders of probe aFSTL3 on microarray, primary screen, stem cell growth factor project, biochemical, small-molecule microarray, fluorescence 635/667 (AID 1064); details: higher = more signal;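 further: measures binding of the biotinylated anti-FSTL3 antibody to printed compounds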
# [2] = binders from COS7 lysate, DM2A8 probe, primary screen, torsin A project, cell lysate, small-molecule microarray, fluorescence 635/667 (AID 1065); details: higher = more signal, COS7 lysate expressing mutant human TOR1A
# [3] = binders of probe aFGF2 on microarray, primary screen, stem cell growth factor project, biochemical, small-molecule microarray, fluorescence 635/667 (AID 1067); details: higher = more signal;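 further: measures binding of biotinylated aFGF2 protein to printed compounds on slides; z-score merges feature fluorescence and signal-to-noise across triplicate slides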
# [4] = binders of probe aFGF10 on microarray, primary screen, stem cell growth factor project, biochemical, small-molecule microarray, fluorescence 635/667 (AID 1071); details: higher = more signal;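 further: score merges 667 nm spot intensity and signal to noise from triplicate slides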
# [5] = target: Neurogenic locus notch homolog protein 2 (Homo sapiens) (UniProt Q04721); experiment: Notch2 binders on small-molecule microarrays, primary screen, biochemical, small-molecule microarray, 635 nm fluorescence, stem cell growth factors (AID 1073); details: Notch2 binding, higher = more signal
# Neurogenic locus notch homolog protein 2 (Homo sapiens), sequence (Q04721 whole entry, looked up, canonical isoform): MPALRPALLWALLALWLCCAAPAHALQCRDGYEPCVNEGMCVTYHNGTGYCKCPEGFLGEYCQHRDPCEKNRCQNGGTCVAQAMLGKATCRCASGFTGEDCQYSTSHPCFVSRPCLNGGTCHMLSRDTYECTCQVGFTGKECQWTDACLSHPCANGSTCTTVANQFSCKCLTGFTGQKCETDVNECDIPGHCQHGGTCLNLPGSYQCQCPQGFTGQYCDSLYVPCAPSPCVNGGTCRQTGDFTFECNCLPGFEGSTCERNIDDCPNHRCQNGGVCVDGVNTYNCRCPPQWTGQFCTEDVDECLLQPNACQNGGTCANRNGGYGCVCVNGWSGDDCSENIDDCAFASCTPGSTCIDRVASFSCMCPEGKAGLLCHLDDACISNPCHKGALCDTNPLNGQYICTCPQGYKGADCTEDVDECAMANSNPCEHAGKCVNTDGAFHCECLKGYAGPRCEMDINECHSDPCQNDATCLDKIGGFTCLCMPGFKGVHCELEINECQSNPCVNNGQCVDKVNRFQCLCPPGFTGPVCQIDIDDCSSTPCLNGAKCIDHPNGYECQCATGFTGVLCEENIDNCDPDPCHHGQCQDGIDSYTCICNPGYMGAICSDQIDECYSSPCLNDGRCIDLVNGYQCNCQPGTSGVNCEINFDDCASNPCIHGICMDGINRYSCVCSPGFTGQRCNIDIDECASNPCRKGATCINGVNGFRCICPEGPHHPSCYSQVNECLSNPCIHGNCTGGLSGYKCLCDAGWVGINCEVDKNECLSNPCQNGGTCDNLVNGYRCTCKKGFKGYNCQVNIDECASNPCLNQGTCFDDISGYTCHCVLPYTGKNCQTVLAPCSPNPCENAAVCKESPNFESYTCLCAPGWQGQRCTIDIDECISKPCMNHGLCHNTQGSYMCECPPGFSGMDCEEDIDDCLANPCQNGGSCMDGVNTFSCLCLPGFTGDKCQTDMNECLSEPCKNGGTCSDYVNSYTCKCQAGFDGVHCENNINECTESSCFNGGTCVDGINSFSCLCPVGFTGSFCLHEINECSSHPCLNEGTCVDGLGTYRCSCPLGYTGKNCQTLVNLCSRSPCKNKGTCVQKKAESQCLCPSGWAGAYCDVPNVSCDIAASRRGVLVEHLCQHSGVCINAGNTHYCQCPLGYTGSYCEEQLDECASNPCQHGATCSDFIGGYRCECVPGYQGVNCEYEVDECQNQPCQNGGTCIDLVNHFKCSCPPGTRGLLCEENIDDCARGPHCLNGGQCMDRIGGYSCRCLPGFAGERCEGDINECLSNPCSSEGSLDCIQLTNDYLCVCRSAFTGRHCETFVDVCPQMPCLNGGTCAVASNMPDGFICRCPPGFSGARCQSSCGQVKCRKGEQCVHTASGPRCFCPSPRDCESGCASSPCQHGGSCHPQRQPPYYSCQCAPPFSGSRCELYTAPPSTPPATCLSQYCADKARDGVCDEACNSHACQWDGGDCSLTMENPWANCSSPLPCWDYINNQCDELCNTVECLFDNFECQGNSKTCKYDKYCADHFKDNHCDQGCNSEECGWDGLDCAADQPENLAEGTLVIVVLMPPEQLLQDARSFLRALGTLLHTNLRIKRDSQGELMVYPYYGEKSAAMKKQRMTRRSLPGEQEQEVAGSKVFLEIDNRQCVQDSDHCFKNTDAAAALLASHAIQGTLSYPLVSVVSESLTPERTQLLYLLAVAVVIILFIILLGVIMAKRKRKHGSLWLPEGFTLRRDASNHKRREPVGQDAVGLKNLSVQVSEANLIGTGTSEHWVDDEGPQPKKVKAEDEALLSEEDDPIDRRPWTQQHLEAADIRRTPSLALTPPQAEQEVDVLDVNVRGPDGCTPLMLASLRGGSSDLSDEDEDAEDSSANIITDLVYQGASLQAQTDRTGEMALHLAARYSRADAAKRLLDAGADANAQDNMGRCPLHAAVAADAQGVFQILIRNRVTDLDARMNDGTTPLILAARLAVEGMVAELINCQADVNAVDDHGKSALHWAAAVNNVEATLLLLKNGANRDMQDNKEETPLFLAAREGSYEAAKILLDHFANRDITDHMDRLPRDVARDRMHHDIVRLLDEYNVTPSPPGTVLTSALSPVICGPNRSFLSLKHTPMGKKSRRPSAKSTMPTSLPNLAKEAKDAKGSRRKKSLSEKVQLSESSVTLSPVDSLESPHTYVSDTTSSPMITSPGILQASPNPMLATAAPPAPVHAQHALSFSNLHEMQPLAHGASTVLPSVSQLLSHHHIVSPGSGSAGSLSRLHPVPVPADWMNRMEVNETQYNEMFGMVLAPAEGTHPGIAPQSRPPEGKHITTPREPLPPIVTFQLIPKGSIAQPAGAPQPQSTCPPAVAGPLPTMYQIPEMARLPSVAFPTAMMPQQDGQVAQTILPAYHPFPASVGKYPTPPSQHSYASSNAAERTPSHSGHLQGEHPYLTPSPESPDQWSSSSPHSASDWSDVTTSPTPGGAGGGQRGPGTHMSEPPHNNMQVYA
# [6] = target: Pro-neuregulin-1, membrane-bound isoform (Homo sapiens) (UniProt Q02297); experiment: NRG1 binders on small-molecule microarrays, primary screen, psychiatric disease protein project, biochemical, small-molecule microarray, fluorescence 635/667 (AID 1075); details: NRG1 binding, 635 nm fluorescence, higher = more signal;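 further: score combines 667 nm spot fluorescence with signal to noise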
# Pro-neuregulin-1, membrane-bound isoform (Homo sapiens), sequence (Q02297 whole entry, looked up, the tested form may be a part, canonical isoform): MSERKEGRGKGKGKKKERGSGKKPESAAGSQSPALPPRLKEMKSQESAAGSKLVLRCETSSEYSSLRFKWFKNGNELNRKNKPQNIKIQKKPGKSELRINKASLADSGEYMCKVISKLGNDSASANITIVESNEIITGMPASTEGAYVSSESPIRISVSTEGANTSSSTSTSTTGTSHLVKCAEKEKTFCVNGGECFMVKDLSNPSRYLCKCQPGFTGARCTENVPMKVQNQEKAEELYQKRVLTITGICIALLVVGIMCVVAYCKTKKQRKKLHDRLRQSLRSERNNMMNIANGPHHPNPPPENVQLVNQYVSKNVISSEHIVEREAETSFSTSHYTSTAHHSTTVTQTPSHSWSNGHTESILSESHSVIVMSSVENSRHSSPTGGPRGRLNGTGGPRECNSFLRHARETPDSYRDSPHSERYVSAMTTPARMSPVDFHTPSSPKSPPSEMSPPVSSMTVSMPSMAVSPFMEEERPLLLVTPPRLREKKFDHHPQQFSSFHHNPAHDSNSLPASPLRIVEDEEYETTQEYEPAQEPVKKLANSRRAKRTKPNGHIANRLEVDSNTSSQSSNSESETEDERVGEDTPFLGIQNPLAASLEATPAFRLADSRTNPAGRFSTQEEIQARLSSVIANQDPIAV
# [7] = system: Neuregulin-1 EGF-like domain; experiment: binders of neuregulin-1 EGF-like domain, primary screen, biochemical, small-molecule microarray, 635 nm fluorescence (AID 1081); details: small-molecule microarray binding, higher = more signal;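 further: binding of the protein to compounds printed on small-molecule microarray slides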
# [8] = FRG1 promoter luciferase signal modulators, primary screen, FRG1 inhibition for FSHD, cell-based, C2C12 myotubes, firefly/Renilla luciferase, luminescence (AID 1084); details: higher = more signal, called active from +8 up or from −8 down
# [9] = binders of probe aFST on microarray, primary screen, stem cell growth factor project, biochemical, small-molecule microarray, fluorescence 635/667 (AID 1086); details: higher = more signal;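 further: score merges 667 nm fluorescence with signal-to-noise of each printed compound spot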
# [10] = binders of probe aHhip on microarray, primary screen, stem cell growth factor project, biochemical, small-molecule microarray, fluorescence 635/667 (AID 1087); details: higher = more signal;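 further: score merges spot fluorescence at 667nm with spot signal to noise ratio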
# [11] = system: PRMT1 (protein arginine N-methyltransferase 1); experiment: PRMT1 binders on small-molecule microarrays, primary screen, biochemical, small-molecule microarray, 635 nm fluorescence (AID 1088); details: small-molecule microarray binding, higher = more signal;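 further: binding of Prmt1 protein to compounds spotted on small-molecule microarray slides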
# [12] = yeast growth modulation, basal conditions, primary screen, YJM789 clinical isolate, OD600, 24 h (AID 1089);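 further: growth of clinical yeast isolate S. cerevisiae YJM 789 seeded 1000 cells per well; test concentration not given here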; details: S. cerevisiae YJM789 growth, higher = more signal, called active from +8 up or from −8 down
# [13] = fission yeast growth modulation, primary screen, strain 972, OD600, 24 h, no modulator (AID 1090);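 further: basal condition with compound alone and no growth modifier present; test concentration not given here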; details: S. pombe 972 growth, higher = more signal, called active from +8 up or from −8 down
# [14] = S. cerevisiae growth modulation with rapamycin, primary screen, strain BY4716, OD600, 96 h (AID 1091); details: higher = more signal, called active from +8 up or from −8 down; further: test concentration not given here
# [15] = target: Torsin-1A-interacting protein 2 (Homo sapiens) (UniProt Q8NFQ8); experiment: LULL1 binders on small-molecule microarray, primary screen, cell lysate, human LULL1 lysate, 635/667 nm fluorescence (AID 1092); details: hLULL1 lysate binding, 635 nm fluorescence, higher = more signal;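 further: probe is lysate of COS7 cells overexpressing human LULL1; score merges per-feature 667 nm fluorescence with signal-to-noise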
# Torsin-1A-interacting protein 2 (Homo sapiens), sequence (Q8NFQ8 whole entry, looked up): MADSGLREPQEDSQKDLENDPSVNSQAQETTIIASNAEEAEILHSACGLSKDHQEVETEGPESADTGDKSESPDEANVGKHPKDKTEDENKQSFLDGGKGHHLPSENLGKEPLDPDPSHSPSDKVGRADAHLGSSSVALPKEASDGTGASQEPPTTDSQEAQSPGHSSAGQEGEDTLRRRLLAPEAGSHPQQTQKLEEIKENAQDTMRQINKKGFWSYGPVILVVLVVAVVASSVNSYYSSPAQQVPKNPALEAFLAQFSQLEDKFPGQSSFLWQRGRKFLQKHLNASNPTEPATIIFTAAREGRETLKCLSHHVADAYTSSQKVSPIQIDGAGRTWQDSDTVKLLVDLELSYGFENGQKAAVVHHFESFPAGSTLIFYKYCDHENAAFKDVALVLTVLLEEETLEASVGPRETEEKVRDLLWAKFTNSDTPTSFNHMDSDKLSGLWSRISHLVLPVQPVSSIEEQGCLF
# [16] = E. coli growth modulation, two-sided OD650, primary screen, E. coli filamentation project, strain DRC41, 24 h (AID 1093); details: OD650, 24 h, higher = more signal, called active from +8 up or from −8 down;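 further: MC1000 strain lacking acrAB efflux and sulA so SOS filamentation is blocked; test concentration not given here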
# [17] = small-molecule microarray binders of probe aLefty2, primary screen, biochemical, biotinylated probe, 635/667 nm fluorescence (AID 1094); details: higher = more signal;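 further: score merges spot fluorescence near 667 nm with spot signal-to-noise ratio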
# [18] = system: Noggin (protein binding on small-molecule microarray); experiment: Noggin binders on small-molecule microarray, primary screen, biochemical, 635/667 nm fluorescence (AID 1095); details: 635 nm fluorescence, higher = more signal;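 further: score merges 667 nm feature fluorescence with signal to noise over triplicate slides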
# [19] = target: Neurogenic locus notch homolog protein 3 (Homo sapiens) (UniProt Q9UM47); experiment: NOTCH3 binders on small-molecule microarray, primary screen, biochemical, 635/667 nm fluorescence (AID 1096); details: NOTCH3 binding, 635 nm fluorescence, higher = more signal
# [20] = small-molecule microarray binders of probe aEGFR, primary screen, biochemical, biotinylated probe, 635/667 nm fluorescence (AID 1097); details: higher = more signal;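 further: probe is a biotinylated anti-EGFR antibody binding compounds printed on slides; score combines fluorescence near 667 nm and signal to noise of each spot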
Compound,composite z-score [1],composite z-score [2],composite z-score [3],composite z-score [4],composite z-score [5],composite z-score [6],composite z-score [7],z-score [8],composite z-score [9],composite z-score [10],composite z-score [11],z-score [12],z-score [13],z-score [14],composite z-score [15],z-score [16],composite z-score [17],composite z-score [18],composite z-score [19],composite z-score [20]
C[C@@H]1ON(c2cccc(C(=O)OC(C)(C)C)c2)[C@H](c2ccc(Br)cc2)[C@H]1C(=O)N1C(=O)OC[C@H]1Cc1ccccc1,-0.532,0.351,-0.031,0.511,1.37,0.457,0.958,-0.295 (inactive),0.625,0.245,1.54,0.912 (inactive),1.38 (inactive),0.528 (inactive),1.5,-0.448 (inactive),-0.0408,0.57,1.12,-0.0039
COC(=O)[C@@]1(Cc2ccccc2)[C@H]2c3cc(C(=O)N4CCCC4)n(Cc4cccc5ccccc45)c3C[C@H]2CN1C(=O)c1ccccc1,1.79,0.0848,0.705,0.913,1.63,1.49,1.21,-0.165 (inactive),2.03,0.869,-1.59,0.506 (inactive),1.56 (inactive),1.43 (inactive),2.54,-0.395 (inactive),1.29,-0.685,0.943,0.891
C=CCNC(=O)[C@H]1[C@@H]2C(=O)O[C@@H](c3ccccc3)[C@@H](c3ccccc3)N2[C@@H](c2ccc(OCCO)cc2)[C@]12C(=O)Nc1ccc(C#CC3=CCCCC3)cc12,-0.299,0.218,0.0703,0.498,1.05,0.688,1.29,-0.254 (inactive),0.233,-0.216,1.55,2.28 (inactive),1.46 (inactive),4.72 (inactive),2.89,1.53 (inactive),-0.109,0.673,1.15,-0.147
NCCCCCNC(=O)[C@@H]1C[C@@H]2C(=O)NCC(=O)N2[C@@H]1c1ccc(O)cc1,-0.293,0.304,-0.129,0.975,-0.195,0.817,1.25,0.117 (inactive),-0.107,-0.0994,1.53,-0.491 (inactive),-0.723 (inactive),0.124 (inactive),2.51,-0.031 (inactive),-0.145,1.37,0.892,-0.192
CC(C)(C)OC(=O)CC[C@@]1(C(N)=O)N=C(c2ccc(OCCCO)cc2)O[C@@H]1c1ccccc1,0.0075,1.93,-0.0399,0.558,1.29,1.71,1.24,0.18 (inactive),1.05,-0.134,1.57,-0.145 (inactive),-0.589 (inactive),-0.399 (inactive),3.17,-0.511 (inactive),0.0917,0.392,0.79,0.106
